Compound activity: PubChem BioAssay, NMMLSC
Only some compounds are listed: those with a hit (about 0.78% of all), similar ones and a draw of the others.
RGS7-Gao – modulates binding of RGS7 to human Galphao; Multiplexed bead flow cytometry; actives lie on both sides; binding response (% of control), % at 10 µM; actives 0.35% (n = 220,000); AID 1439; in the data active = binding response below about 49% or above about 150%; inconclusive = no clear call, values can overlap the other calls; inactive = in between;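 also: fluorescent Galphao held in activated GDP-AlF4 state binding bead-coupled RGS7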
RGS8-Gao reg – modulates binding of RGS8 to human Galphao; P09471; multiplexed bead flow cytometry; actives lie on both sides; response (percent of control binding), % at 10 µM; actives 0.34% (n = 220,000); AID 1423; in the data active = response below about 60% or above about 140%; inactive = in between;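 also: Galphao activated as the GDP aluminium fluoride complex binding bead-coupled RGS8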
RGS16-Gao HTS – modulates binding between human RGS16 and Galphao | binding response (% of control), % at 10 µM | bead-based flow cytometry RGS16-Galphao binding, fluorescence; actives lie on both sides | actives 0.38% (n = 220,000) | O15492+P09471;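 also: Galphao activated by GDP with aluminum fluoride before binding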
RGS4-Gao reg – modulates binding of RGS4 to human Galphao; binding response (% of control), % at 10 µM; actives 0.33% (n = 220,000); Multiplexed bead flow cytometry; actives lie on both sides; in the data active = binding response below about 49% or above about 150%; inactive = in between;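 also: fluorescent Galphao activated with aluminum fluoride binding bead-coupled RGS4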
RGS4-Gao HTS – modulates binding between human RGS4 and Galphao; shares compounds with RGS16-Gao HTS; multiplexed bead flow cytometry, RGS–Galpha-o binding; RGS4–Galpha-o binding response, % at 10 µM; actives 99% (n = 1,600); AID 1504;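 also: fluorescently labeled Galpha-o bound to GDP with aluminium fluoride binding biotinylated RGS beads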
Target sequence (P09471 whole entry, looked up): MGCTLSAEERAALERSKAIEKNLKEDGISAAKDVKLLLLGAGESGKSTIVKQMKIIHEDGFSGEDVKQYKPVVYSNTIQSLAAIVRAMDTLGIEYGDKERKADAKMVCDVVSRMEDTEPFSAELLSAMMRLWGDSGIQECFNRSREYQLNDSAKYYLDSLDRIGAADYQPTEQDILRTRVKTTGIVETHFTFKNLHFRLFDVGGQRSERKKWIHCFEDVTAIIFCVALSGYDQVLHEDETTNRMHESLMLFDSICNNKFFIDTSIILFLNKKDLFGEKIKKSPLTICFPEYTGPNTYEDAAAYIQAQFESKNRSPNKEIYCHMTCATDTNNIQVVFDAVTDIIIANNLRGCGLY
Target sequence (P49798 whole entry, looked up): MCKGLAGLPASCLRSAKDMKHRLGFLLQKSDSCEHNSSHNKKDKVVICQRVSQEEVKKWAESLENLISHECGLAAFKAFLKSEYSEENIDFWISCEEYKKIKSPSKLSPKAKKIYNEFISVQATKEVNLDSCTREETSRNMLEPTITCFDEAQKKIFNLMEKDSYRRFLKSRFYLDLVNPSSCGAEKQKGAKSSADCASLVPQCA
Biotin-avidin – interferes with biotinylated probe binding to avidin beads; inhibition, % at 10 µM; 1,700 tested, under 10 active; streptavidin beads, fluorescein-biotin binding, flow cytometry; AID 1783; shares compounds with RGS16-Gao HTS;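 active = inhibition above 50%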;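 also: median green fluorescence of gated singlet beads compared with DMSO control wells; 0% = DMSO wells and 100% = complete loss of bead fluorescence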
RGS8-Gao single – confirmation of regulators of human RGS8-Galphao interaction | shares compounds with RGS16-Gao HTS | bead-based flow cytometry RGS8-Galphao binding, fluorescence; actives lie on both sides | binding response (% of control), % at 10 µM | actives 3% (n = 1,700); in the data active = binding response below about 72% or above about 130%; inactive = in between;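 also: Galphao activated as GDP AlF4 complex before binding bead RGS8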
RGS7-Gao single – RGS7-Galphao interaction regulation, single point confirmation; shares compounds with RGS16-Gao HTS; bead-based flow cytometry RGS7-Galphao binding; actives lie on both sides; response (percent of control binding), % at 10 µM; actives 7.8% (n = 1,700); AID 1837; in the data active = response below about 75% or above about 130%; inactive = in between;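 also: fluorescent Galphao activated with GDP and aluminum fluoride binding bead-coupled RGS7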
RGS16-Gao single – RGS16-Galphao interaction regulation, single point confirmation; bead-based flow cytometry, RGS16-Galphao binding; actives lie on both sides; response (% of control binding), % at 10 µM; shares compounds with RGS16-Gao HTS; actives 4% (n = 1,700); in the data active = response below about 74% or above about 130%; inactive = in between;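 also: Galphao activated as the GDP aluminium fluoride complex binding bead-coupled RGS16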
RGS4-Gao single – confirmation of regulators of human RGS4-Galphao interaction. RGS4-Galphao binding, multiplexed bead flow cytometry; actives lie on both sides. AID 1840. shares compounds with RGS16-Gao HTS. actives 4% (n = 1,700). binding response (% of control), % at 10 µM; in the data active = binding response below about 74% or above about 130%; inactive = in between
RGS19-Gao single – RGS19-Galphao interaction regulation, single point confirmation | AID 1841 | shares compounds with RGS16-Gao HTS | bead-based flow cytometry RGS19-Galphao binding; actives lie on both sides | actives 5% (n = 1,700) | response (percent of control binding), % at 10 µM; in the data active = response below about 50% or above about 160%; inactive = in between;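 also: 100% = no compound control and 0% = blank background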
The depositor's hits bear a star; [ ] = another dose, or the depositor's remark. Unless noted, no rule for the calls is given here.

What do the screens show for `CCN(c1ccccc1)C1(O)C(=O)c2ccccc2C1=O`?
RGS7-Gao: 102; RGS8-Gao reg: 99; RGS16-Gao HTS: 95; RGS4-Gao reg: 99

How did CCOC(=O)c1ccc(NC(=O)CSc2nnc(Cn3c(=O)sc4ccccc43)n2C)cc1 do in these assays?
RGS7-Gao: 173*[activator]; RGS8-Gao reg: 94; RGS16-Gao HTS: 101; RGS4-Gao reg: 109; RGS4-Gao HTS: 109*; Biotin-avidin: -2; RGS8-Gao single: 99; RGS7-Gao single: 101; RGS16-Gao single: 101; RGS4-Gao single: 99; RGS19-Gao single: 88

How did COc1ccccc1NS(=O)(=O)c1cc(NC(=O)c2ccncc2)ccc1N1CCOCC1 do in these assays?
RGS7-Gao: 94; RGS8-Gao reg: 76; RGS16-Gao HTS: 22*; RGS4-Gao reg: 95; RGS4-Gao HTS: 95*; Biotin-avidin: -1; RGS8-Gao single: 97; RGS7-Gao single: 102; RGS16-Gao single: 100; RGS4-Gao single: 98; RGS19-Gao single: 87

How did Cc1ccc(S(=O)(=O)/N=C(/Nc2ccc3[nH]c(=O)[nH]c3c2)c2ccc(F)cc2)cc1 do in these assays?
RGS7-Gao: 152*[activator]; RGS8-Gao reg: 99; RGS16-Gao HTS: 100; RGS4-Gao reg: 104; RGS4-Gao HTS: 104*; Biotin-avidin: -1; RGS8-Gao single: 107; RGS7-Gao single: 102; RGS16-Gao single: 117; RGS4-Gao single: 105; RGS19-Gao single: 116

Results for CN(C(=O)COc1ccc(Cl)cc1)c1nnc(C23CC4CC(CC(C4)C2)C3)s1 ?
RGS7-Gao: 97; RGS8-Gao reg: 100; RGS16-Gao HTS: 101; RGS4-Gao reg: 102

How did Cc1ccc(NC(=O)CN2C(=O)S/C(=C\C(=O)Nc3ccc(Cl)cc3)C2=O)cc1 do in these assays?
RGS7-Gao: 75; RGS8-Gao reg: 79; RGS16-Gao HTS: 8.0*; RGS4-Gao reg: 79; RGS4-Gao HTS: 79*; Biotin-avidin: 2; RGS8-Gao single: 104; RGS7-Gao single: 95; RGS16-Gao single: 105; RGS4-Gao single: 99; RGS19-Gao single: 91

How did O=C(N/N=C\c1ccc(Cl)s1)c1ccc(Cn2cccn2)o1 do in these assays?
RGS7-Gao: 98; RGS8-Gao reg: 100; RGS16-Gao HTS: 99; RGS4-Gao reg: 96

What do the screens show for `Cc1nc(SCc2nc3ccccc3[nH]2)c2oc3ccccc3c2n1`?
RGS7-Gao: 167*[activator]; RGS8-Gao reg: 102; RGS16-Gao HTS: 129; RGS4-Gao reg: 128; RGS4-Gao HTS: 128*

How did Cc1ccc(C(C(=O)NC2CCCC2)N(Cc2cccnc2)C(=O)c2snc(C(N)=O)c2N)o1 (stereo not drawn) do in these assays?
RGS7-Gao: 103; RGS8-Gao reg: 94; RGS16-Gao HTS: 88; RGS4-Gao reg: 104

What do the screens show for `CC1CCN(c2ccc(NC(=O)c3cccnc3)cc2)CC1`?
RGS7-Gao: 101; RGS8-Gao reg: 102; RGS16-Gao HTS: 102; RGS4-Gao reg: 102

What do the screens show for `O=C(C1CCN(S(=O)(=O)c2ccc(F)cc2)CC1)N1CCOCC1`?
RGS7-Gao: 168*[activator]; RGS8-Gao reg: 95; RGS16-Gao HTS: 100; RGS4-Gao reg: 115; RGS4-Gao HTS: 115*; Biotin-avidin: 0; RGS8-Gao single: 104; RGS7-Gao single: 104; RGS16-Gao single: 104; RGS4-Gao single: 105; RGS19-Gao single: 100
